Test results taken from PubChem BioAssay AID1159580 (chemical genetic matrix, 2015).
Several values for one entry are separate records, joined by “and”; a condition that tells them apart may be missing. Equal values may be shown once. The whole screen tested about 5,500 compounds, of which about 2,000 (36%) were called active. About 18% were inconclusive and are not listed. No stated cut-off is given here; in the data, active means normalized growth mostly below about 0.91 (no sharp cut-off); inconclusive means no clear call, values can overlap the other calls; inactive means mostly above about 0.92. This is one part of the list.

Experiment: chemical genetic growth profiling, strain panel (AID 1159580);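 further: tested at 20 µM; growth read once vehicle control cultures reached saturation at 30 °C; 1 = growth at the plate median or of vehicle wells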
Conditions: S. cerevisiae deletion strains, growth OD

Measured: normalized growth

CCCCCCC(C)OC(=O)COc1ccc(Cl)cc1Cl (configuration not stated)
inactive: locus YAL013W, strain DEP1, stronger effect = lower value 0.981 | locus YAL021C, strain ccr4, stronger effect = lower value 0.991 | locus YAL026C, strain drs2, stronger effect = lower value 0.993 | locus YAL030W, strain snc1, stronger effect = lower value 0.99 | locus YBL061C, strain skt5, stronger effect = lower value 0.996 | locus YBR009C, strain hhf1, stronger effect = lower value 0.985 | locus YBR021W, strain FUR4, stronger effect = lower value 1 | locus YBR023C, strain chs3, stronger effect = lower value 0.99 | locus YBR171W, strain sec66, stronger effect = lower value 0.99 | locus YBR229C, strain ROT2, stronger effect = lower value 0.996 | locus YBR231C, strain swc5, stronger effect = lower value 0.984 | locus YBR279W, strain paf1, stronger effect = lower value 0.994 | locus YCL011C, strain gbp2, stronger effect = lower value 0.987 | locus YCL016C, strain dcc1, stronger effect = lower value 0.988 | locus YCL029C, strain bik1, stronger effect = lower value 1 | locus YCL061C, strain MRC1, stronger effect = lower value 0.993 | locus YCL069W, strain vba3, stronger effect = lower value 0.992 | locus YCR088W, strain abp1, stronger effect = lower value 0.996 | locus YDL005C, strain med2, stronger effect = lower value 0.996 | locus YDL035C, strain GPR1, stronger effect = lower value 0.955 | locus YDL040C, strain nat1, stronger effect = lower value 0.985 | locus YDL074C, strain BRE1, stronger effect = lower value 0.968 | locus YDL101C, strain DUN1, stronger effect = lower value 0.985 | locus YDL134C, strain PPH21, stronger effect = lower value 1 | locus YDL185W, strain tfp1, stronger effect = lower value 1.01 | locus YDL192W, strain arf1, stronger effect = lower value 1 | locus YDR001C, strain nth1, stronger effect = lower value 0.99 | locus YDR069C, strain doa4, stronger effect = lower value 0.97 | locus YDR101C, strain arx1, stronger effect = lower value 0.996 | locus YDR137W, strain rgp1, stronger effect = lower value 0.987 | locus YDR150W, strain NUM1, stronger effect = lower value 1.01 | locus YDR159W, strain sac3, stronger effect = lower value 0.992 | locus YDR162C, strain NBP2, stronger effect = lower value 0.939 | locus YDR195W, strain ref2 0.957 | locus YDR297W, strain sur2, stronger effect = lower value 0.988 | locus YDR318W, strain mcm21, stronger effect = lower value 1 | locus YDR334W, strain swr1, stronger effect = lower value 0.988 | locus YDR335W, strain msn5, stronger effect = lower value 0.994 | locus YDR388W, stronger effect = lower value 1 | locus YDR392W, strain spt3, stronger effect = lower value 0.997 | locus YDR502C, strain sam2, stronger effect = lower value 1 | locus YEL003W, strain gim4, stronger effect = lower value 0.988 | locus YEL037C, strain rad23, stronger effect = lower value 0.995 | locus YEL061C, strain CIN8 (second series), stronger effect = lower value 0.988 | locus YEL061C, strain CIN8, stronger effect = lower value 0.986 | locus YER015W, strain faa2, stronger effect = lower value 0.991 | locus YER016W, strain bim1, stronger effect = lower value 0.99 | locus YER110C, stronger effect = lower value 1 | locus YER111C, strain swi4, stronger effect = lower value 1 | locus YER155C, strain BEM2 (second series), stronger effect = lower value 0.989 | locus YER155C, strain BEM2, stronger effect = lower value 0.976 | locus YER167W, strain BCK2, stronger effect = lower value 0.986 | locus YFR010W, strain ubp6, stronger effect = lower value 0.992 | locus YGL078C, strain dbp3, stronger effect = lower value 0.996 | locus YGL086W, strain mad1, stronger effect = lower value 0.997 | locus YGL167C, strain pmr1, stronger effect = lower value 0.993 | locus YGL173C, strain kem1, stronger effect = lower value 0.989 | locus YGL227W, strain vid30, stronger effect = lower value 0.979 | locus YGL240W, strain doc1, stronger effect = lower value 1 | locus YGL248W, strain PDE1, stronger effect = lower value 0.991 | locus YGL253W, strain hxk2, stronger effect = lower value 0.987 | locus YGR078C, strain PAC10, stronger effect = lower value 0.988 | locus YGR135W, strain pre9, stronger effect = lower value 1.01 | locus YGR229C, strain SMI1, stronger effect = lower value 0.891 | locus YGR252W, strain gcn5, stronger effect = lower value 1 | locus YHR013C, strain ard1, stronger effect = lower value 0.988 | locus YHR027C, strain rpn1, stronger effect = lower value 0.996 | locus YHR030C, strain SLT2, stronger effect = lower value 0.974 and 1.03 | locus YHR079C, strain IRE1 (second series), stronger effect = lower value 0.997 | locus YHR079C, strain IRE1, stronger effect = lower value 1.02 | locus YHR094C, strain hxt1, stronger effect = lower value 0.998 | locus YHR129C, strain ARP1, stronger effect = lower value 0.977 | locus YHR142W, strain chs7, stronger effect = lower value 0.988 | locus YHR200W, strain rpn10, stronger effect = lower value 0.993 | locus YIL066C, strain RNR3, stronger effect = lower value 0.963 | locus YIL073C, strain SPO22, stronger effect = lower value 0.957 | locus YIL125W, strain kgd1, stronger effect = lower value 0.996 | locus YIR030C, strain dcg1, stronger effect = lower value 0.996 | locus YJL092W, strain hpr5, stronger effect = lower value 0.994 | locus YJL095W, strain BCK1 (second series), stronger effect = lower value 0.983 | locus YJL095W, strain BCK1, stronger effect = lower value 0.94 and 1.03 | locus YJL115W, strain asf1, stronger effect = lower value 0.989 | locus YJL129C, strain trk1, stronger effect = lower value 0.953 | locus YJL134W, strain LCB3, stronger effect = lower value 0.98 | locus YJL154C, strain vps35, stronger effect = lower value 0.994 | locus YJL164C, strain tpk1, stronger effect = lower value 0.969 | locus YJL166W, strain qcr8, stronger effect = lower value 0.989 | locus YJL168C, strain set2, stronger effect = lower value 1 | locus YJL187C, strain SWE1 (second series), stronger effect = lower value 0.998 | locus YJL187C, strain SWE1, stronger effect = lower value 0.992 | locus YJR043C, strain POL32, stronger effect = lower value 0.969 | locus YJR066W, strain TOR1, stronger effect = lower value 0.949
